According to article PMC5540273 (PLoS ONE, 2017):

System: T1, MLCK
T1 construct: gene MYLK3
Details: concentration: 1 μM,replicates: in singlicate; n = 1
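Also: KINOMEscan kinase panel screen.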

Q: `Cl.Oc1cc(-c2nc(-c3ccccc3)[nH]c2-c2ccncc2)ccc1Cl` [SB-386023] was tested. Which “%Inh” value did it give?
A: 0%

Q: Which “%Inh” value does the source give for `Cc1cc(C(=O)Nc2ccc(Oc3ccc4nc(NC(=O)C5CC5)cn4n3)cc2)nn1-c1ccccc1` here?
A: 0%

Q: How did the “%Inh” value turn out when `O=C(NCCNc1ccnc(NCc2ccc(F)cc2)n1)c1cc2ccccc2s1` [GSK1379944] was run?
A: 0%

Q: How did the “%Inh” value turn out when `C[C@@H](Oc1cc(-c2cnn(C3CCNCC3)c2)cnc1N)c1c(Cl)ccc(F)c1Cl` was run?
A: 0%

Q: With `C=CC(=O)Nc1cc2c(Nc3ccc(F)c(Cl)c3)ncnc2cc1OCCCN1CCOCC1` [GW781483] as the compound, how does the “%Inh” value read?
A: 0%

Q: `CC(C)Nc1cc(-c2ccc3c(N)n[nH]c3c2)nc(N)n1` [GSK2221681] was tested. Which “%Inh” value did it give?
A: 51%

Q: With `Nc1nc(Nc2ccccc2)cc(-c2ccc3c(N)n[nH]c3c2)n1` [GSK2225749] as the compound, how does the “%Inh” value read?
A: 18%

Q: How did the “%Inh” value turn out when `CN(C)CC(O)COc1ccc(Nc2nccc(-c3cnn4nc(N5CCOCC5)ccc34)n2)cc1` (centres unmarked) [GW767488] was run?
A: 0%

Q: How did the “%Inh” value turn out when `Cc1cc2cn[nH]c2cc1-c1cccc2c(N)c(C(N)=O)nnc12` was run?
A: 0%

Q: For `O=C(NCCCN1CCOC1=O)c1cnc(NCc2cc(Cl)ccc2Cl)nc1NC1CCCC1`, which “%Inh” value is on record?
A: 0%

Q: Which “%Inh” value does the source give for `CCn1c(-c2nonc2N)nc2c(C#CC(C)(C)O)nc(OCCN)cc21.Cl.Cl` [GSK902056] here?
A: 0%

Q: How did the “%Inh” value turn out when `Cc1n[nH]c2ccc(-c3cc(OC[C@@H](N)Cc4ccccc4)cnc3-c3ccoc3)cc12.O=C(O)C(F)(F)F.O=C(O)C(F)(F)F` [GSK507358] was run?
A: 90%

Q: `CN(C)CCOc1ccc(-c2cc(-c3c[nH]nc3-c3ccccn3)ccn2)cc1` [GW835314] was tested. Which “%Inh” value did it give?
A: 0%

Q: How did the “%Inh” value turn out when `Cl.Cl.NC[C@H](CC1CCCCC1)NC(=O)c1cc(Br)c(-c2ccnc3[nH]ccc23)s1` [GSK1581427] was run?
A: 39%

Q: With `CC(C)N1C(=O)Cc2cc(Nc3ncc(C(F)(F)F)c(NCc4cccc(S(C)(=O)=O)c4)n3)ccc21` as the compound, how does the “%Inh” value read?
A: 6%

Q: With `NC(=O)c1cc(-c2ccccc2)cc2c(C3CCNCC3)c[nH]c12` [GSK301362] as the compound, how does the “%Inh” value read?
A: 0%

Q: Which “%Inh” value does the source give for `Cc1ccc2c(-c3ccncc3)c(-c3ccc(F)cc3)nn2c1.Cl` [GW461484] here?
A: 0%

Q: For `COc1ccc(C[C@@H](CN)NC(=O)c2cc(Br)c(-c3ccnc4[nH]ccc34)s2)cc1.Cl.Cl` [GSK1389063], which “%Inh” value is on record?
A: 95.4%

Q: Which “%Inh” value does the source give for `Cl.Cl.Nc1nc(-c2ccc3c(N)n[nH]c3c2)cc(N2CCCC(NC(=O)c3ccccc3)C2)n1` (centres unmarked) [GSK2286775] here?
A: 0%

Q: Which “%Inh” value does the source give for `CCN(CC)CCOc1ccc(Nc2ncc3cc(-c4c(Cl)cccc4Cl)c(=O)n(C)c3n2)cc1` [SB-601273] here?
A: 98.4%

Q: For `CCN(CC)CCCCNc1ncc2cc(-c3c(Cl)cccc3Cl)c(NC(=O)NC(C)(C)C)nc2n1`, which “%Inh” value is on record?
A: 11%

Q: Which “%Inh” value does the source give for `Cc1ccc(-n2nc(C(C)(C)C)cc2NC(=O)Nc2ccc(OCCN3CCOCC3)c3ccccc23)cc1` [GW839464] here?
A: 0%

Q: For `C[C@@H]1CCN(C(=O)CC#N)C[C@@H]1N(C)c1ncnc2[nH]ccc12`, which “%Inh” value is on record?
A: 0%

Q: Which “%Inh” value does the source give for `C[C@H]1Oc2cc(cnc2N)-c2c(nn(C)c2C#N)CN(C)C(=O)c2ccc(F)cc21` here?
A: 0%

Q: For `Cc1occc1-c1nc(N)c(OC[C@@H](N)Cc2c[nH]c3ccccc23)cc1-c1cc2c(C)n[nH]c2cn1` [GSK1660450], which “%Inh” value is on record?
A: 2%

Q: With `Cl.Cl.NC[C@H](Cc1ccc(C(F)(F)F)cc1)NC(=O)c1cc(Br)c(-c2ccnc3[nH]ccc23)s1` [GSK1487252] as the compound, how does the “%Inh” value read?
A: 63%

System: T2, MLK1
T2 construct: gene MAP3K9
Details: concentration: 1 μM,replicates: in singlicate; n = 1

Q: `Cl.Oc1cc(-c2nc(-c3ccccc3)[nH]c2-c2ccncc2)ccc1Cl` [SB-386023] was tested. Which “%Inh” value did it give?
A: 0%

Q: With `Cc1cc(C(=O)Nc2ccc(Oc3ccc4nc(NC(=O)C5CC5)cn4n3)cc2)nn1-c1ccccc1` as the compound, how does the “%Inh” value read?
A: 20%

Q: For `O=C(NCCNc1ccnc(NCc2ccc(F)cc2)n1)c1cc2ccccc2s1` [GSK1379944], which “%Inh” value is on record?
A: 5%

Q: With `C[C@@H](Oc1cc(-c2cnn(C3CCNCC3)c2)cnc1N)c1c(Cl)ccc(F)c1Cl` as the compound, how does the “%Inh” value read?
A: 0%

Q: Which “%Inh” value does the source give for `CNC(=O)c1ccccc1Sc1ccc2c(/C=C/c3ccccn3)n[nH]c2c1` here?
A: 0%

Q: For `C=CC(=O)Nc1cc2c(Nc3ccc(F)c(Cl)c3)ncnc2cc1OCCCN1CCOCC1` [GW781483], which “%Inh” value is on record?
A: 0%

Q: How did the “%Inh” value turn out when `CC(C)Nc1cc(-c2ccc3c(N)n[nH]c3c2)nc(N)n1` [GSK2221681] was run?
A: 10%

Q: With `Nc1nc(Nc2ccccc2)cc(-c2ccc3c(N)n[nH]c3c2)n1` [GSK2225749] as the compound, how does the “%Inh” value read?
A: 0%

Q: How did the “%Inh” value turn out when `CN(C)CC(O)COc1ccc(Nc2nccc(-c3cnn4nc(N5CCOCC5)ccc34)n2)cc1` (centres unmarked) [GW767488] was run?
A: 0%

Q: How did the “%Inh” value turn out when `Cc1cc2cn[nH]c2cc1-c1cccc2c(N)c(C(N)=O)nnc12` was run?
A: 18%

Q: Which “%Inh” value does the source give for `O=C(NCCCN1CCOC1=O)c1cnc(NCc2cc(Cl)ccc2Cl)nc1NC1CCCC1` here?
A: 8%

Q: With `CCn1c(-c2nonc2N)nc2c(C#CC(C)(C)O)nc(OCCN)cc21.Cl.Cl` [GSK902056] as the compound, how does the “%Inh” value read?
A: 0%

Q: With `Cc1n[nH]c2ccc(-c3cc(OC[C@@H](N)Cc4ccccc4)cnc3-c3ccoc3)cc12.O=C(O)C(F)(F)F.O=C(O)C(F)(F)F` [GSK507358] as the compound, how does the “%Inh” value read?
A: 0%

Q: For `CN(C)CCOc1ccc(-c2cc(-c3c[nH]nc3-c3ccccn3)ccn2)cc1` [GW835314], which “%Inh” value is on record?
A: 14%

Q: Which “%Inh” value does the source give for `Cl.Cl.NC[C@H](CC1CCCCC1)NC(=O)c1cc(Br)c(-c2ccnc3[nH]ccc23)s1` [GSK1581427] here?
A: 0%

Q: For `CC(C)N1C(=O)Cc2cc(Nc3ncc(C(F)(F)F)c(NCc4cccc(S(C)(=O)=O)c4)n3)ccc21`, which “%Inh” value is on record?
A: 99.7%

Q: With `NC(=O)c1cc(-c2ccccc2)cc2c(C3CCNCC3)c[nH]c12` [GSK301362] as the compound, how does the “%Inh” value read?
A: 9%

Q: With `Cc1ccc2c(-c3ccncc3)c(-c3ccc(F)cc3)nn2c1.Cl` [GW461484] as the compound, how does the “%Inh” value read?
A: 10%

Q: For `COc1ccc(C[C@@H](CN)NC(=O)c2cc(Br)c(-c3ccnc4[nH]ccc34)s2)cc1.Cl.Cl` [GSK1389063], which “%Inh” value is on record?
A: 13%

Q: How did the “%Inh” value turn out when `Cl.Cl.Nc1nc(-c2ccc3c(N)n[nH]c3c2)cc(N2CCCC(NC(=O)c3ccccc3)C2)n1` (centres unmarked) [GSK2286775] was run?
A: 0%

Q: `CCN(CC)CCOc1ccc(Nc2ncc3cc(-c4c(Cl)cccc4Cl)c(=O)n(C)c3n2)cc1` [SB-601273] was tested. Which “%Inh” value did it give?
A: 87%

Q: For `CCN(CC)CCCCNc1ncc2cc(-c3c(Cl)cccc3Cl)c(NC(=O)NC(C)(C)C)nc2n1`, which “%Inh” value is on record?
A: 0%

Q: How did the “%Inh” value turn out when `Cc1ccc(-n2nc(C(C)(C)C)cc2NC(=O)Nc2ccc(OCCN3CCOCC3)c3ccccc23)cc1` [GW839464] was run?
A: 6%

Q: How did the “%Inh” value turn out when `C[C@@H]1CCN(C(=O)CC#N)C[C@@H]1N(C)c1ncnc2[nH]ccc12` was run?
A: 0%

Q: With `C[C@H]1Oc2cc(cnc2N)-c2c(nn(C)c2C#N)CN(C)C(=O)c2ccc(F)cc21` as the compound, how does the “%Inh” value read?
A: 13%

Q: `Cc1occc1-c1nc(N)c(OC[C@@H](N)Cc2c[nH]c3ccccc23)cc1-c1cc2c(C)n[nH]c2cn1` [GSK1660450] was tested. Which “%Inh” value did it give?
A: 29%

Q: Which “%Inh” value does the source give for `Cl.Cl.NC[C@H](Cc1ccc(C(F)(F)F)cc1)NC(=O)c1cc(Br)c(-c2ccnc3[nH]ccc23)s1` [GSK1487252] here?
A: 4%
